Test results taken from ChEMBL document CHEMBL4808148, “HDAC6 screening dataset using tau-based substrate in an enzymatic assay yields selective inhibitors and activators” (2021).
Several values for one entry are separate records, joined by “and”; a condition that tells them apart may be missing. Equal entries are not always repeated. Screen size: about 5,600 compounds; about 390 (7%) showed an effect of 50% or more. The list comes from a sample in which strong results are over-represented; it also holds similar structures and randomly drawn compounds.

Tests used:
[1] = biological target: T1, Protein deacetylase HDAC6 (Homo sapiens) (UniProt Q9UBN7); conditions: at 10 µM
T1 sequence (whole entry): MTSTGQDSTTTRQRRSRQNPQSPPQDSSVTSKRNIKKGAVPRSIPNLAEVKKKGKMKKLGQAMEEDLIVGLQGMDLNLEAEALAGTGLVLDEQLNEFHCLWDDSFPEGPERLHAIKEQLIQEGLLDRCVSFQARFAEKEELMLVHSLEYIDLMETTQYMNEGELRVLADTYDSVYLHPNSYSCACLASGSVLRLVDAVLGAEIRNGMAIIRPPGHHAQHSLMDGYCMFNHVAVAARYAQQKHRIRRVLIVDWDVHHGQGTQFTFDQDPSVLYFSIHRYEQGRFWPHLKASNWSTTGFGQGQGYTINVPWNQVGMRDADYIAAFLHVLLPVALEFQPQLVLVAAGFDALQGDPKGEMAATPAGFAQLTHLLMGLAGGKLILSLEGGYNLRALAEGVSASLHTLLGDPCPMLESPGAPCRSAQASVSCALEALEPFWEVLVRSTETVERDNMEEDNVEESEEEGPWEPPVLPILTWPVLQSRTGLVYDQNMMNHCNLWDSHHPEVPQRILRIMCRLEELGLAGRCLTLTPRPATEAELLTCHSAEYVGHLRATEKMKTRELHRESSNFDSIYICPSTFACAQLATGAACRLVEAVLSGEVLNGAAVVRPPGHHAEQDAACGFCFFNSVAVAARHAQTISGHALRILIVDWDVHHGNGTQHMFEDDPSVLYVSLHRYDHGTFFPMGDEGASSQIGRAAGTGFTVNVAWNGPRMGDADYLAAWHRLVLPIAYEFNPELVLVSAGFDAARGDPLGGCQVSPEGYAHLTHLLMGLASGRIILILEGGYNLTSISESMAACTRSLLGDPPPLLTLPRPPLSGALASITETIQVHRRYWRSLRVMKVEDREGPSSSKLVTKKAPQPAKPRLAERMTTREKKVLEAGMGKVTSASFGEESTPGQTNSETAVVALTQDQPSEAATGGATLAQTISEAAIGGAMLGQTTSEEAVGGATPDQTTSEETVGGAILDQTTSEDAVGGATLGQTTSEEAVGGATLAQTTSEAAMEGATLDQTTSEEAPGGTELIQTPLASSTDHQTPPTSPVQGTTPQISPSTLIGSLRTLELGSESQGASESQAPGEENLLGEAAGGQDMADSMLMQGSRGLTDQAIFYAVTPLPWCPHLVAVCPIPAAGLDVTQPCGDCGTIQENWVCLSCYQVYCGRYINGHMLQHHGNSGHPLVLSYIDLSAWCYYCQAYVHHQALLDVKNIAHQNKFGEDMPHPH

[2] = biological target: Protein deacetylase HDAC6 (Homo sapiens) (UniProt Q9UBN7); conditions: at 10 µM; remark: listed apart in the source

Compound | inhibition [1] | inhibition [2] [%]
CSCC[C@H](NC(=O)[C@H](CC(C)C)NC(=O)CNC(=O)[C@H](Cc1ccccc1)NC(=O)[C@H](Cc1ccccc1)NC(=O)[C@H](CCC(N)=O)NC(=O)[C@H](CCC(N)=O)NC(=O)[C@@H]1CCCN1C(=O)[C@H](CCCCN)NC(=O)[C@@H]1CCCN1C(=O)[C@@H](N)CCCN=C(N)N)C(N)=O | 37.9% | 
CC1(C)S[C@@H]2[C@H](/N=C/N3CCCCCC3)C(=O)N2[C@H]1C(=O)O | 7.48% | 
CCCCNc1nc(N)c2[nH]c(=O)n(Cc3ccc(OCCN(C)C)nc3)c2n1 | -9.47% | 
COc1cc(OC)cc(N(CCNC(C)C)c2ccc3ncc(-c4cnn(C)c4)nc3c2)c1 | -0.23% | 
C#CCN[C@@H]1CCc2ccccc21 | 54% | 
CN1c2c([nH]c(N)nc2=O)NC[C@@H]1CNc1ccc(C(=O)N[C@@H](CCC(=O)O)C(=O)O)cc1 | 11.1% | 
Cc1nnc(C(C)C)n1[C@H]1C[C@H]2CC[C@@H](C1)N2CC[C@H](NC(=O)C1CCC(F)(F)CC1)c1ccccc1 | 25% | 
CCn1cc(C(=O)O)c(=O)c2ccc(-c3ccncc3)cc21 | 30.6% | 
C[C@@H]1CC(=O)c2c(ccc3c2C(=O)c2cccc(O)c2C3=O)C1 | 113% | 
COc1cc(C(=O)NCC2(N(C)C)CCCC2)cc(OC)c1OCc1ccccc1 | 0.96% | 
CC(C(=O)O)c1ccc(C(=O)c2cccs2)cc1 (stereo not given) | -7.49% | 
O=C(NO)c1ccc(O)c(O)c1 | 87.6% | 
CN(C)CCC1(c2ccc(Cl)cc2)Cc2ccccc2C(=O)O1 (racemic) | 3.8% | 
NKP-1339, CHEMBL5308480 |  | 34.9
COc1cccc(-c2cc(=O)c3ccccc3o2)c1N | 97.4% | 
CCN(CC)C(=S)S | 13.4% | 
O=C(Nc1ccccc1)Nc1ccc(-c2ccc(C(=O)[C@@H]3CCC[C@H]3C(=O)O)cc2)cc1 | 4.7% and 12.5% | 
NS(=O)(=O)c1cc2c(cc1Cl)N=C(CSCc1ccccc1)NS2(=O)=O | 78.4% | 
O=c1n(CC2CO2)c(=O)n(CC2CO2)c(=O)n1CC1CO1 (stereo not given) | 21.5% | 
Mangafodipir (trisodium), CHEMBL5308448 |  | 18
COc1cc(Nc2nc3ccccc3nc2NS(=O)(=O)c2ccc(NC(=O)c3ccc(C)c(OC)c3)cc2)cc(OC)c1 | 17.4% | 
COc1cc2c(cc1C(F)(F)F)N(C(=O)Nc1cc(F)cc(-c3cccnc3)c1)CC2 | -6.46% | 
COc1cc(C2Oc3ccc(C4Oc5cc(O)cc(O)c5C(=O)C4O)cc3OC2CO)ccc1O (stereo not given) | -5.75% | 
hemin, CHEMBL5308479 |  | 56.4
CN1CCN(C2=Nc3ccccc3Sc3ccc(Cl)cc32)CC1 | 29.6% | 
O=C(O)COc1ccc(C(=O)c2cccs2)c(Cl)c1Cl | 19.9% | 
O=c1[nH]c(=O)n([C@H]2C[C@H](O)[C@@H](CO)O2)cc1F | 12.7% | 
NS(=O)(=O)c1cc(C(=O)O)cc(N2CCCC2)c1Oc1ccccc1 | 1.91% | 
COc1cc(/C=C/C(=O)CC(=O)/C=C/c2ccc(O)c(OC)c2)ccc1O | 38.8% | 
CCOc1cc2ncc(C#N)c(Nc3ccc(OCc4cccc(F)c4)c(Cl)c3)c2cc1NC(=O)/C=C/CN(C)C | -4.4% | 
